In PubChem BioAssay:
Several values for one entry are separate records, joined by “and”; a condition that tells them apart may be missing. Identical values can stand only once. Results filed as inconclusive are left out. Activity calls are given as the source filed them.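 Rule for the calls, unless noted: active = normalized viability below 100% at a tested concentration; inactive = the rest.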

Assays:
[1] = viability loss in pontine glioma line – cell-based, SU-DIPG-XIII, MIPE4.0, CellTiter-Glo, qHTS, dose response (AID 1347061; cut-off not given, nearly all actives have AC50 up to about 37 µM;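 note: cells exposed to compound for 48 hours before readout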); conditions: CellTiter-Glo ATP luminescence
[2] = viability loss in pontine glioma line – cell-based, SU-DIPG-IV, MIPE4.0, CellTiter-Glo, qHTS, dose response (AID 1347063; cut-off not given, nearly all actives have AC50 up to about 30 µM;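 note: compound exposure lasted 48 hours before the viability readout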); conditions: CellTiter-Glo ATP luminescence
[3] = viability loss in pontine glioma line – cell-based, SU-DIPG-XIII, MIPE5.0, CellTiter-Glo, qHTS, dose response (AID 1347064; cut-off not given, nearly all actives have AC50 up to about 23 µM); conditions: CellTiter-Glo ATP luminescence
[4] = JHH-DIPG-1 glioma cell viability, MIPE5.0 library, CellTiter-Glo luminescence, qHTS (AID 1347067; cut-off not given, nearly all actives have AC50 up to about 26 µM;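 note: cells exposed to compound for 48 hours before readout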); conditions: JHH-DIPG-1 glioma viability, CellTiter-Glo ATP luminescence
[5] = viability loss with induced miR-34 in A549 – imaging, A549 dox-inducible miR-34, nuclei and caspase counts, primary screen (AID 1347080;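 active = compounds whose cell count with miR-34 switched on is under 0.7 times the count with it off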); conditions: A549 miR-34 inducible, Hoechst nuclei count, 48 h
[6] = MELAS cybrid and Rieske KO viability enhancers – cell-based, MELAS cybrids, Rieske KO mouse fibroblasts, CellTiter-Glo, primary screen (AID 1508586;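 active = mean z-score across replicates of 1.96 or higher in either the MELAS or the Rieske mutant cell line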;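 note: z relative to plate mean and SD of compound and empty wells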); conditions: low glucose
[7] = drug combination growth inhibition, ovarian cancer – cell-based, oncology-focused library, rucaparib conditional, profiling panel (AID 1508598); conditions: patient-derived ovarian cancer cells, CellTiter-Glo viability, 144 h, stronger effect = lower value
[8] = growth inhibition of DIPG cells – cell-based, MIPE4.0 library, CellTiter-Glo luminescence, qHTS (AID 1347066; cut-off not given, nearly all actives have AC50 up to about 30 µM;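 note: cells exposed to compound for 48 hours before readout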); conditions: SU-DIPG-VI viability, CellTiter-Glo ATP luminescence
[9] = viability loss in pontine glioma line – cell-based, JHH-DIPG-1, MIPE4.0, CellTiter-Glo, qHTS, dose response (AID 1347062; cut-off not given, nearly all actives have AC50 up to about 27 µM); conditions: JHH-DIPG-1 viability, CellTiter-Glo ATP luminescence
[10] = viability loss in pontine glioma line – cell-based, SU-DIPG-XXV, MIPE5.0, CellTiter-Glo, qHTS, dose response (AID 1347065; cut-off not given, nearly all actives have AC50 up to about 26 µM;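 note: cells exposed to compound for 48 hours before ATP readout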); conditions: CellTiter-Glo ATP luminescence
[11] = growth inhibition of DIPG cells – cell-based, MIPE5.0 library, qHTS (AID 1347068; cut-off not given, nearly all actives have IC50 up to about 30 µM); conditions: SU-DIPG-XXV viability
[12] = compounds altering HSF1 focus formation in cells – imaging, Selleck Cancer Library (AID 1347162; in the data active = plate-normalised HSF1 focus index below about 0.46); conditions: human cells, HSF1 nuclear foci imaging, at 10 µM; SSMD: measured here: HSF1 foci SSMD mean; cell count: measured here: cell number; plate-normalised HSF1 focus index: stronger effect = lower value
[13] = stronger effect = lower value, cell number ratio, induced over uninduced
[14] = measured here: relative caspase fold change +Dox/-Dox
[15] = measured here: total cells with miR-34 induction, stronger effect = lower value
[16] = measured here: total cells without miR-34 induction
[17] = MELAS cybrid survival, CellTiter-Glo 48 h, stronger effect = higher value
[18] = Rieske KO mouse fibroblast survival, CellTiter-Glo 72 h
[19] = at 0.000305 µM, OCI-C5x cells, with rucaparib 10 µM, 100% = cells with rucaparib alone
[20] = at 0.000305 µM, OCI-C5x cells, without rucaparib
[21] = at 0.000305 µM, OCI-P5x cells, with rucaparib 20 µM, 100% = cells with rucaparib alone
[22] = at 0.000305 µM, OCI-P5x cells, without rucaparib
[23] = at 0.00122 µM, OCI-C5x cells, with rucaparib 10 µM, 100% = cells with rucaparib alone
[24] = at 0.00122 µM, OCI-C5x cells, without rucaparib
[25] = at 0.00122 µM, OCI-P5x cells, with rucaparib 20 µM, 100% = cells with rucaparib alone
[26] = at 0.00122 µM, OCI-P5x cells, without rucaparib
[27] = at 0.00488 µM, OCI-C5x cells, with rucaparib 10 µM, 100% = cells with rucaparib alone
[28] = at 0.00488 µM, OCI-C5x cells, without rucaparib
[29] = at 0.00488 µM, OCI-P5x cells, with rucaparib 20 µM, 100% = cells with rucaparib alone
[30] = at 0.00488 µM, OCI-P5x cells, without rucaparib
[31] = at 0.0195 µM, OCI-C5x cells, with rucaparib 10 µM, 100% = cells with rucaparib alone
[32] = at 0.0195 µM, OCI-C5x cells, without rucaparib
[33] = at 0.0195 µM, OCI-P5x cells, with rucaparib 20 µM, 100% = cells with rucaparib alone
[34] = at 0.0195 µM, OCI-P5x cells, without rucaparib
[35] = at 0.0781 µM, OCI-C5x cells, with rucaparib 10 µM, 100% = cells with rucaparib alone
[36] = at 0.0781 µM, OCI-C5x cells, without rucaparib
[37] = at 0.0781 µM, OCI-P5x cells, with rucaparib 20 µM, 100% = cells with rucaparib alone
[38] = at 0.0781 µM, OCI-P5x cells, without rucaparib
[39] = at 0.313 µM, OCI-C5x cells, with rucaparib 10 µM, 100% = cells with rucaparib alone
[40] = at 0.313 µM, OCI-C5x cells, without rucaparib
[41] = at 0.313 µM, OCI-P5x cells, with rucaparib 20 µM, 100% = cells with rucaparib alone
[42] = at 0.313 µM, OCI-P5x cells, without rucaparib
[43] = at 1.25 µM, OCI-C5x cells, with rucaparib 10 µM, 100% = cells with rucaparib alone
[44] = at 1.25 µM, OCI-C5x cells, without rucaparib
[45] = at 1.25 µM, OCI-P5x cells, with rucaparib 20 µM, 100% = cells with rucaparib alone
[46] = at 1.25 µM, OCI-P5x cells, without rucaparib
[47] = at 5 µM, OCI-C5x cells, with rucaparib 10 µM, 100% = cells with rucaparib alone
[48] = at 5 µM, OCI-C5x cells, without rucaparib
[49] = at 5 µM, OCI-P5x cells, with rucaparib 20 µM, 100% = cells with rucaparib alone
[50] = at 5 µM, OCI-P5x cells, without rucaparib

CN(C)N=Nc1nc[nH]c1C(N)=O
inactive: outcome [1] | outcome [2] | outcome [3] | outcome [4] | fold change [5, 13] 0.887 and 0.898 | z-score [6, 17] -0.353 and -0.0151 | viability [7, 19] 107% | viability [7, 20] 101% | viability [7, 21] 107% | viability [7, 22] 108% | viability [7, 23] 106% | viability [7, 24] 108% | viability [7, 25] 109% | viability [7, 26] 108% | viability [7, 27] 111% | viability [7, 28] 107% | viability [7, 29] 106% | viability [7, 30] 104% | viability [7, 31] 105% | viability [7, 32] 105% | viability [7, 33] 103% | viability [7, 34] 112% | viability [7, 35] 111% | viability [7, 36] 109% | viability [7, 37] 105% | viability [7, 38] 110% | viability [7, 39] 112% | viability [7, 40] 109% | viability [7, 41] 105% | viability [7, 42] 110% | viability [7, 43] 116% | viability [7, 44] 120% | viability [7, 45] 104% | viability [7, 46] 111% | viability [7, 47] 201% | viability [7, 48] 164% | viability [7, 50] 113%
9080 and 7660: cell count [5, 15]
1.47 and 1.18: fold change [5, 14]
active: viability [7, 49] 99.7%
0.329 and 0.212: z-score [6, 18]
10200 and 8520: cell count [5, 16]

CCOc1ccccc1OCCNC(C)Cc1ccc(OC)c(S(N)(=O)=O)c1 (centres undefined)
inactive: outcome [1] | outcome [2] | outcome [8]

O=C1C(CCC(O)c2ccc(F)cc2)C(c2ccc(O)cc2)N1c1ccc(F)cc1 (centres undefined)
7660 and 7830: cell count [5, 15]
8580 and 8640: cell count [5, 16]
1.57 and 0.763: fold change [5, 14]
-0.0457: z-score [6, 18]
inactive: outcome [1] | outcome [9] | outcome [8] | fold change [5, 13] 0.893 and 0.906 | z-score [6, 17] -0.505

C[C@H](NC(=O)Cc1cc(F)cc(F)c1)C(=O)N[C@@H]1C(=O)N(C)c2ccccc2-c2ccccc21
-0.743: SSMD [12]
5760: cell count [12]
inactive: outcome [10] | outcome [8] | outcome [4] | outcome [11] | plate-normalised HSF1 focus index [12] 0.981 | viability [7, 19] 117% | viability [7, 20] 120% | viability [7, 23] 121% | viability [7, 24] 124% | viability [7, 26] 102% | viability [7, 27] 118% | viability [7, 28] 127% | viability [7, 30] 102% | viability [7, 31] 122% | viability [7, 32] 129% | viability [7, 33] 101% | viability [7, 35] 122% | viability [7, 36] 132% | viability [7, 38] 104% | viability [7, 39] 131% | viability [7, 40] 145% | viability [7, 43] 142% | viability [7, 44] 144% | viability [7, 47] 146% | viability [7, 48] 141%
active: AC50 [1] 18.7 µM | viability [7, 21] 94.9% | viability [7, 22] 97.1% | viability [7, 25] 93.1% | viability [7, 29] 90.9% | viability [7, 34] 97.6% | viability [7, 37] 96.3% | viability [7, 41] 90.1% | viability [7, 42] 99.7% | viability [7, 45] 97.9% | viability [7, 46] 99% | viability [7, 49] 87.4% | viability [7, 50] 90.3%
